Here are results for 33 molecules from PubChem BioAssay AID686997 (Broad Institute, 2013).

Measured potencies and affinities stand elsewhere. A number with no mark means an inactive call.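 Rule for the calls: active = compound lowering the viability signal whose fitted half-maximal dose is at most twice its top tested dose; inconclusive = flat curve with 30 to 70% inhibition, or poor fit; inactive = the rest.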

The nature of this assay: PubChem AID 686997. As to conditions: C. neoformans growth, alamar blue, 72 h (sorbitol counter-screen); series mostly up to 35 µM; activity change, negative = inhibition: at the top concentration.
Consider `COC(=O)C1=C(C)N(Cc2ccc(F)cc2)C(=S)NC1c1ccc(F)cc1` (stereo not drawn), for which the “activity change, negative = inhibition” value is 17.6% [at 16 µM].

With `COc1cccc(NC(=S)NC(=O)Cc2ccc(Cl)cc2)c1`, the “activity change, negative = inhibition” value was 7.7%.

Consider `CCOC(=O)NC(=S)Nc1ccc(C(C)(C)C)cc1`, for which the “activity change, negative = inhibition” value is -8.87%.

Regarding `CCc1ccc(C(C)NC(=S)NCc2ccc(F)cc2)cc1` (stereo not drawn), the “activity change, negative = inhibition” value is 4.02%.

For the molecule `S=C(NCc1ccccc1)NCC1COc2ccccc2O1` (stereo not drawn), the “activity change, negative = inhibition” value was -4.42%.

Regarding `O=C(NCCN1CCCCC1)[C@H]1N[C@H]2c3ccc(-c4ccncc4)c(=O)n3C[C@H]2[C@@H]1CO`, the “activity change, negative = inhibition” value was 13.6%.

`S=C(NCCCc1ccccc1)Nc1ccccc1`: the “activity change, negative = inhibition” value was 10.1%.

For `O=C(NC(=S)Nc1cc(Cl)ccc1N1CCOCC1)c1ccccc1[N+](=O)[O-]`, the “activity change, negative = inhibition” value is 9.06%.

Consider `COC(=O)C1=C(C)N(Cc2ccccc2)C(=S)N[C@H]1c1cccc(F)c1`, for which the “activity change, negative = inhibition” value is -1.98%.

Take `O=C(NC(=S)Nc1ccc(Br)cc1)C1CCC1`: the “activity change, negative = inhibition” value was 1.92%.

Regarding `COc1ccccc1NC(=S)NCc1ccc(Cl)cc1`, the “activity change, negative = inhibition” value is 1.84%.

Turning to `Fc1ccccc1NC(=S)NCCc1cccc(Cl)c1`, the “activity change, negative = inhibition” value was -1.31%.

Consider `O=C(NC(=S)Nc1ccccc1N1CCCC1)c1ccccc1[N+](=O)[O-]`, for which the “activity change, negative = inhibition” value is 3.81%.

For the molecule `O=C(NC(=S)NCC1COc2ccccc2O1)c1ccc(Cl)cc1` (stereo not drawn), the “activity change, negative = inhibition” value was 16.9% [at 46 µM].

As for `CO[C@H]1CN(C)C(=O)c2cc(NC(=O)C3CC3)ccc2OC[C@@H](C)N(Cc2cncnc2)C[C@H]1C`, the “activity change, negative = inhibition” value was 8.68%.

As for `O=C(Cc1ccccc1)N[C@H]1C=C[C@@H](CC(=O)N2CCOCC2)O[C@@H]1CO`, the “activity change, negative = inhibition” value is 15.1%.

Regarding `O=C(NC(=S)Nc1ccccc1N1CCCC1)c1ccc([N+](=O)[O-])cc1`, the “activity change, negative = inhibition” value is -3.51%.

For the molecule `COc1ccccc1NC(=S)NCc1ccccc1Cl`, the “activity change, negative = inhibition” value is 7.46%.

As to `Cc1cc(C(=O)NC(=S)Nc2ccccc2N2CCOCC2)ccc1[N+](=O)[O-]`, the “activity change, negative = inhibition” value was 3.41%.

For `Cc1ccc(C(=O)NC(=S)Nc2ccc(N3CCOCC3)cc2)cc1`, the “activity change, negative = inhibition” value was 9.23%.

As for `COc1ccc(CNC(=S)NCc2ccc(OC(C)C)cc2)cc1`, the “activity change, negative = inhibition” value was 1.25%.

Take `COc1ccc(NC(=S)NCc2ccc(Cl)cc2)c(OC)c1`: the “activity change, negative = inhibition” value was 8.07%.

Regarding `CCc1ccc(C(=O)NC(=S)NCc2cccnc2)cc1`, the “activity change, negative = inhibition” value is 7.29%.

Take `O=C(NC(=S)Nc1ccccc1N1CCOCC1)c1cccc([N+](=O)[O-])c1`: the “activity change, negative = inhibition” value is 5.09%.

With `Cc1ccc(C)c(NC(=O)C2(C)CCCN2C(=O)C(C)C)c1` (stereo not drawn), the “activity change, negative = inhibition” value was 13.8% [at 56 µM].

As for `CCCCNC(=S)N/N=C/c1ccc(C#N)cc1`, the “activity change, negative = inhibition” value is -5.24%.

`CCc1nc(N2CCCCC2C)c2oc3ccccc3c2n1` (stereo not drawn): the “activity change, negative = inhibition” value is 9.52%.

Consider `O=C(NC(=S)Nc1cccc(F)c1)c1cccc([N+](=O)[O-])c1`, for which the “activity change, negative = inhibition” value is 7.08%.

As to `CC(C)CC1(C)N=C(c2ccccc2)C(=S)N1` (stereo not drawn), the “activity change, negative = inhibition” value is 8.07%.

On to `COC(=O)C1=C(C)N(CC(C)C)C(=S)NC1c1cccc(F)c1` (stereo not drawn), for which the “activity change, negative = inhibition” value was 4.94% [at 42 µM].

As for `COc1ccccc1CNC(=S)NCc1ccc(Cl)cc1`, the “activity change, negative = inhibition” value was -4.87%.

With `Fc1ccccc1NC(=S)NN(Cc1ccccc1)c1ccccc1`, the “activity change, negative = inhibition” value was -2.68%.

`CCCCN1C(=S)NC[C@@H]1Cc1ccccc1`: the “activity change, negative = inhibition” value is 2.5%.
